This excerpt belongs to a sample that is enriched for hits.
Methyltransferases: Primary Screen for Target Class Profiling of Small Molecule Inhibitors of Methyltransferases. 3.9% of 25,000 active. calls only at 40 µM. purified enzyme, MTase-Glo SAH luminescence; hits give low values; call rule not given here
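Each enzyme was reacted with SAM and its substrate, with compounds tested once at 40 uM; SAH formed was read by MTase-Glo luminescence.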
Active calls of the source: *; i = inactive; + = active, no number. % is set by controls: 0 for no effect and ±100 for the full control effect.

SMILES	Methyltransferases
O=C(CCc1cc2n(n1)CCCN(C(=O)CCc1ccsc1)C2)NC1CC1	i
CN(Cc1ccc(OC(F)(F)F)cc1)Cc1cccc(C(F)(F)F)c1	i
COc1ccc(NC(=O)CSc2nnc3[nH]c(=O)c(C(C)(C)C)nn23)cc1OC	i
Cc1nnc(-c2cc(-c3ccccc3Oc3ccccc3)ccn2)n1C	i
CC1(C)CCC(C)(C)c2cc([C@@H](O)C(=O)Nc3ccc(C(=O)O)cc3F)ccc21	i
COc1ccc(Cl)cc1NC(=O)CSc1nnc2n(CC(C)C)c(=O)c3ccccc3n12	i
Cn1c(=O)n(C)c2cc(S(=O)(=O)N(Cc3ccccc3)C(=O)c3ccncc3)ccc21	i
CCc1ccc(CNC(=O)Cn2ccc3cc(S(=O)(=O)N4CCCCC4)ccc32)cc1	i
CCC(C)NC(=O)c1ccc2c(=O)n(C)c3nn(CC(=O)Nc4cc(F)ccc4F)c(=O)n3c2c1 (stereo not drawn)	i
CC(C)CNC(=O)c1ccc2c(=O)n(C(C)C)c3nn(CC(=O)Nc4cccc(Cl)c4)c(=O)n3c2c1	i
CN1CCCCC1CCNC(=O)c1ccc(N2CCOCC2)nc1 (stereo not drawn)	i
O=C(NCCCc1ccccc1)c1cccc(-c2cc(O)c3ncccc3c2)c1	+
CCCN(C)C(=O)CCc1ccnc(N2CCOCC2)c1	i
COc1ccccc1CNC(=O)C1(C)Cn2c(cc3ccccc32)C(=O)N1Cc1cccs1 (stereo not drawn)	i
CN(Cc1ccc(Oc2ncccn2)cc1)CC1CCN(CCc2ccc(F)cc2)CC1	i
Cc1cc(N(C)C)ccc1-c1nc2ccc(-c3nc4ccc(N5CCN(C)CC5)cc4[nH]3)cc2[nH]1	+
OC[C@H]1O[C@@H](n2cnc3c(NCc4ccc(O)cc4)ncnc32)[C@H](O)[C@@H]1O	i
CC(C)OCCCn1c(=O)c2ccccc2n2c(CCC(=O)NC(C)c3ccccc3)nnc12 (stereo not drawn)	i
COc1ccc2cc3n(c2c1)CC(C)(C(=O)NC1CCCCC1)N(CCC(C)C)C3=O (stereo not drawn)	i
COCCNC(=O)c1cc(-c2ccccc2OC)c2cccn2n1	i
CC(C)CCn1c(=O)c2ccccc2n2c(=O)n(CC(=O)Nc3ccc4c(c3)OCO4)nc12	i
O=C(CSc1nnc2n(Cc3ccc(F)cc3)c(=O)c3ccccc3n12)NC1CCCCC1	i
O=C(c1cc(Cc2n[nH]c(=O)c3ccccc23)ccc1F)N1CCCNCC1	i
CN1CCN(c2ccc(C(=O)Nc3n[nH]c4ccc(Cc5cc(F)cc(F)c5)cc34)c(NC3CCOCC3)c2)CC1	i
COc1cc(NC(=O)c2ccccn2)ccc1Cl	i
SMILES	Methyltransferases
CC1(C)CCC[C@]2(C)C1CC=C(CO)[C@H]2CC/C(=C/CO)CO (stereo partly drawn)	i
O=c1cc(N2CCOCC2)oc2c(NCC3CCOCC3)nccc12	i
CC1CCN(CCCNC(=O)CCc2nnc3n(Cc4ccc(Cl)cc4)c(=O)c4ccccc4n23)CC1	+
CCOC(=O)c1cc2n(n1)CC(C)(C(=O)NCCCOC)N(c1ccc(CC)cc1)C2=O (stereo not drawn)	i
C=Cc1ccc(Cn2nc3n(C(C)C)c(=O)c4ccc(C(=O)NC(C)CC)cc4n3c2=O)cc1 (stereo not drawn)	i
c1ccc2c(c1)OCC(CCn1ccnc1-c1cc3n(n1)CCNC3)O2 (stereo not drawn)	i
CCCn1c(=O)c2ccc(C(=O)NC(C)CC)cc2n2c(=O)n(CC(=O)NC(C)(C)C)nc12 (stereo not drawn)	i
CC(CCc1ccc(O)cc1)O[C@@H]1O[C@H](CO[C@@H]2OC(CO)[C@H](O)[C@H]2O)[C@@H](O)[C@H](O)[C@H]1O (stereo partly drawn)	i
NC(=O)N1CCC(CC(=O)N2CCC(C3c4ncc(Br)cc4CCc4cc(Cl)cc(Br)c43)CC2)CC1 (stereo not drawn)	+
COc1cc2c(cc1OC)N1C(=O)C[C@]34C=CCN5CC[C@@H]2[C@@H](CC3)[C@]514	+
COC(=O)c1cc(OC)cc(OC)c1C(=O)c1c(OC)cc2c(c1O)C1CCCC(C)(O2)O1 (stereo not drawn)	i
COc1ccc(N2CCN(C(=O)c3cc4c(s3)CN(C3CCCC3)C4)CC2)cc1	i
Cc1ccc(CCNC(=O)CCc2nnc3n(Cc4ccc(F)cc4)c(=O)c4ccccc4n23)cc1	i
CN(C)c1nc(NC2CCC(NC(=O)c3ccc(F)c(F)c3)CC2)nc2ccccc12 (stereo not drawn)	+
COc1ccc(C(=O)Cn2nc3n(C(C)C)c(=O)c4ccc(C(=O)NC5CCCCC5)cc4n3c2=O)cc1	i
CCOc1cc2ncc(C#N)c(Nc3ccc(F)c(Cl)c3)c2cc1NC(=O)/C=C/CN(C)C	+
COC(=O)C1=COC(OC2OC(CO)C(O)C(O)C2O)C2C(C)C(OC(C)=O)C(OC(=O)c3ccccc3)C12 (stereo not drawn)	i
COCCOC(=O)C1=C(C)NC(C)=C(C(=O)OC(C)C)C1c1cccc([N+](=O)[O-])c1 (stereo not drawn)	i
CCC(C)NC(=O)c1ccc2c(=O)n(C(C)C)c3nn(CC(=O)NCc4ccccc4)c(=O)n3c2c1 (stereo not drawn)	i
COc1ccc(-c2nc3ccccc3[nH]2)cc1	+
CCOc1ccc(CNS(=O)(=O)c2ccc3[nH]c(=O)[nH]c3c2)cc1OC	i
COc1cccc(Cn2nc3n(CCc4ccccc4)c(=O)c4ccccc4n3c2=O)c1	i
CO[C@H]1C[C@@H]2CC[C@@H](C)[C@@](O)(O2)C(=O)C(=O)N2CCCC[C@H]2C(=O)O[C@H]([C@H](C)C[C@@H]2CC[C@@H](OP(C)(C)=O)[C@H](OC)C2)CC(=O)[C@H](C)/C=C(\C)[C@@H](O)[C@@H](OC)C(=O)[C@H](C)C[C@H](C)/C=C/C=C/C=C/1C	i
O=C(NCc1ccc(Oc2ccccc2)cc1)c1nc(-c2cc(Br)c(O)c(Br)c2)no1	+
Nc1ccc(-c2cnc(N)c(-c3ccc(Cl)cc3)c2)cn1	+
SMILES	Methyltransferases
CCC1(CO)CCCN(CCCOc2ccc(C(N)=O)cc2)C1 (stereo not drawn)	i
CNC(=O)c1ccccc1Nc1nc(Nc2ccc(N3CCNCC3)cc2)ncc1Cl	+
COc1ccc(CC(=O)N(C)C2CCc3nnc(C)n3CC2)cc1Cl (stereo not drawn)	i
COCc1nnc2n1CCC(NC(=O)CCc1c(C)noc1C)CC2 (stereo not drawn)	i
Cc1nn(C)c(C)c1CN(Cc1ccnc2ccccc12)C1CC1	i
C[C@@H]1CN(c2nc(-c3ccccc3)no2)CC[C@@]1(O)C1CCC1	i
Cc1ccc(C)c(N2C(=O)c3cc4ccccc4n3CC2(C)C(=O)NCCC(C)C)c1 (stereo not drawn)	i
COC(=O)N1CCC2(C1)N=C(c1ccncc1)C(=O)N2 (stereo not drawn)	i
CC(C)CCNC(=O)C1(C)Cn2nc(C(=O)N3CCOCC3)cc2C(=O)N1C (stereo not drawn)	i
CCN1C(=O)c2cc(C(=O)NCCCN3CCCCC3)nn2CC1(C)C(=O)NC1CCCC1 (stereo not drawn)	i
CCC(C)NC(=O)c1ccc2c(=O)n(CCC(C)C)c3nn(Cc4cccc(C)c4)c(=O)n3c2c1 (stereo not drawn)	i
CCc1cc2c(cc3n2CC(C)(C(=O)NC2CCC(C)CC2)N(c2cccc(F)c2)C3=O)s1 (stereo not drawn)	i
O=C(CCCn1nc(-c2ccccc2)c2ccccc21)N1CCN(c2ccc(F)cc2)CC1	i
COCCCNC(=O)CCc1nnc2n(CCc3ccccc3)c(=O)c3ccccc3n12	i

Assay outcomes: PubChem, National Center for Advancing Translational Sciences (NCATS)
